Compound activity deposited in PubChem by Buhrlage Lab, Dana-Farber Cancer Institute and Novartis Institutes for BioMedical Research (Cambridge, Mass).
Only some compounds are listed: those with a hit (about 4.9% of all), similar ones and a draw of the others.
UCHL1 block = inhibitors of human UCHL1 deubiquitinase; P09936; purified UCHL1, Ub-rhodamine cleavage fluorescence; inhibition, % at 20 µM; actives 0.2% (n = 47,000); AID 1645859
Target sequence (P09936 whole entry, looked up): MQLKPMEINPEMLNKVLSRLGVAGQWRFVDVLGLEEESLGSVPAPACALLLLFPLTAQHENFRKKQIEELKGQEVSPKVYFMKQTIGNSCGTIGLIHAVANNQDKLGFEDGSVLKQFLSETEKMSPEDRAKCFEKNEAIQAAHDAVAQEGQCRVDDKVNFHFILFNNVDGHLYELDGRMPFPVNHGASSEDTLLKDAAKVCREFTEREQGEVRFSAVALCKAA
OTUD3 inh = human OTUD3 deubiquitinase inhibition. purified OTUD3, Ub-rhodamine fluorescence, 2 h. Q5T2D3. inhibition, % at 25 µM. actives 0.7% (n = 47,000)
USP8 block = blocks human USP8 ubiquitin-rhodamine cleavage. AID 1645853. purified USP8, Ub-rhodamine cleavage fluorescence, 30 min. inhibition, % at 20 µM. actives 4.2% (n = 47,000). P40818
USP10 inh = human USP10 deubiquitinase inhibition; Q14694; purified USP10, Ub-rhodamine fluorescence, 60 min; inhibition, % at 20 µM; actives 1.1% (n = 47,000); AID 1645856
USP7 block = human USP7 deubiquitinase inhibition; Q93009; purified USP7, Ub-rhodamine cleavage fluorescence; inhibition, % at 20 µM; actives 0.3% (n = 47,000)
Each line names hits and unclear results; the compound was inactive in the other large screens. Cut-off read from the data, not from the text of the source: active = inhibition above about 30%; inactive = the rest.

COc1ccc(N(C)S(=O)(=O)c2cccc(C(=O)OC(C)C(=O)Nc3cccc(C(C)=O)c3)c2)cc1 (stereo not drawn)	none
CN(C)CCCn1c(-c2ccccc2)cc(-c2ccccc2)cc1=O	none
CCSc1nc(NCC2CCCO2)c2c3c(sc2n1)COC(C)(C)C3 (stereo not drawn)	none
Cc1ccc(NC2=C(CC(=O)O)C(c3ccccc3F)N(c3ccc(C)cc3)C2=O)cc1 (stereo not drawn)	none
O=C(C1CCC1)N1CCCC1c1ccnc(Nc2cnccn2)n1 (stereo not drawn)	USP8 block 44
Cc1noc(C)c1CC(=O)Nc1nnc(-c2ccc(C(C)C)cc2)s1	USP8 block 32
Cc1ccc(S(=O)(=O)N2C(=O)CCC2C(=O)N2CCN(c3ccc(F)cc3)CC2)cc1 (stereo not drawn)	none
CC1CCN(Cc2ccncc2)Cc2nc3ccccc3n21 (stereo not drawn)	none
COc1ccc2cc3c(nc2c1)OC(=O)N(Cc1ccccc1F)C3	USP8 block 37
O=C(CCCCn1c(=O)c2ccccc2n(CC(=O)Nc2ccc(F)cc2)c1=O)NCCc1ccccc1	none
Cc1ccnc(NS(=O)(=O)c2ccc(NC(=O)c3ccc(S(=O)(=O)N(C)Cc4ccccc4)cc3)cc2)n1	USP8 block 40, USP10 inh 42
O=C(/C=C/c1ccccc1)N1CCc2[nH]nc(-c3ccc(Cl)cc3)c2C1	none
CCC(C)c1ccccc1OCC(O)CN1CCN(CCN2C(=O)c3cccc4cccc(c34)C2=O)CC1 (stereo not drawn)	none
COc1cc2c(cc1OC)-c1cc(Oc3ccc4cccnc4c3)nc(=O)n1CC2	USP8 block 35
COc1ccc(CNC(=O)Cn2c(=O)[nH]c3c(-c4ccccc4F)c[nH]c3c2=O)cc1	USP8 block 87
COc1ccccc1-n1cc(C(=O)c2cc(F)ccc2O)cc(C(C)=O)c1=O	USP8 block 33
CCOc1ccc(C2/C(=C(\O)c3ccccc3)C(=O)C(=O)N2c2nc3ccc(F)cc3s2)cc1 (stereo not drawn)	USP7 block 72
O=C(NCc1ccc(F)cc1)c1cccc(Nc2nc3ccccc3n3cnnc23)c1	OTUD3 inh 67, USP10 inh 38
Cc1ccc(C2CC(=O)C3=C(C2)Nc2ccccc2N(C(=O)c2ccccc2)C3c2ccccc2)cc1 (stereo not drawn)	USP8 block 30
O=C(Cn1c(=O)c2ccccc2n(CC(=O)Nc2cccc(F)c2)c1=O)NCCc1ccccc1	USP10 inh 30
Cc1ccc(-n2nnc(C(=O)Nc3ccc(C)c(C)c3)c2C)cc1	USP8 block 40
Cc1nc(C2(NC(=O)Nc3ccccc3Cl)CCCC2)no1	none
Cc1ccc(Cn2cc(-c3noc(-c4ccco4)n3)nn2)cc1	none
Cc1cccc(NC(=O)C(=O)NCC(c2cccnc2)N2CCc3ccccc3C2)c1 (stereo not drawn)	USP8 block 61
CC(=O)c1cccc(NC(=O)C(C)OC(=O)c2cc3ccccc3[nH]2)c1 (stereo not drawn)	OTUD3 inh 33
COc1cccc(C(=O)Cn2nc3n(CCC(C)C)c(=O)c4sccc4n3c2=O)c1	none
COc1cccc(Cn2nc3n(CC(C)C)c(=O)c4ccc(C(=O)NCC(C)C)cc4n3c2=O)c1	OTUD3 inh 36
CC(C)C(=O)c1nc2ccccc2c(=O)n1C1CC2(OC1=O)c1ccccc1N1C(=O)C(C)N(O)C12 (stereo not drawn)	none
Cn1c(=O)c2cn3c(c2n(C)c1=O)C(c1cccc(F)c1F)Nc1ccccc1-3 (stereo not drawn)	none
COc1ccccc1CNC(=O)c1cccc(Nc2nc3ccccc3n3cnnc23)c1	none
O=C(CCCCn1c(=O)c2ccccc2n(Cc2ccccc2F)c1=O)NCCc1ccccc1	none
COc1ccc(NC(=O)C2C3C=CC4(O3)C2C(=O)N(Cc2cccc(OC)c2)C4C(=O)NC2CCCCC2)cc1 (stereo not drawn)	none
CN1CC[C@@H]2Oc3ccccc3S(=O)(=O)N(C)[C@H]2CC1	none
CC(NC(=O)c1ccccc1)c1nc2ccccc2n1CC(=O)Nc1ccc2c(c1)OCO2 (stereo not drawn)	USP8 block 74, USP10 inh 56
O=C(NC1CCCC1)N1CCC2(CC1)OC(C(=O)N1CCCCC1)Cn1ccnc12 (stereo not drawn)	none
COc1cc(O)c2c(=O)cc(C)oc2c1CC=C(C)C	none
CCOC(=O)c1ccc(OCC2c3cc(OC)c(OC)cc3CCN2C(=O)C(C)Oc2ccccc2)cc1 (stereo not drawn)	USP8 block 85
CC(C)=CCc1c(O)cc2c(c1C)OC(=O)c1c(C)c(Cl)c(O)c(CO)c1O2	USP10 inh 48
CCCC(O)CCCCCCCc1cc(O)cc(O)c1C(=O)OC(CCC)CCCCCCCc1cc(O)cc(O)c1 (stereo not drawn)	USP10 inh 76
Cc1nc(=O)c2cccnc2n1C1=CCN(C(=O)OC(C)(C)C)CC1	none
Cc1ccc(NC(=O)c2nnn(-c3ccc(C)c(C)c3)c2C)cc1C	none
O=C(C1CCCC1)N1CCCC1c1ccnc(Nc2ccccn2)n1 (stereo not drawn)	none
CCOc1ccc(NS(=O)(=O)c2ccc(NC(=O)Nc3ccccc3)cc2)cc1	USP8 block 45, USP10 inh 34
CCN1CC[C@@]2(C(=O)Nc3ccccc3)CCN(S(=O)(=O)Cc3ccccc3)CC[C@@H]12	none
Cc1ccc(NC(=O)Cn2c(=O)n(CCC(=O)NCCc3ccccc3)c(=O)c3ccccc32)cc1C	USP10 inh 32
COc1cc(C(=O)Nc2cc(-c3ccc(F)c(F)c3)no2)cc(OC)c1OC	USP8 block 43
CC(=O)c1c(C)[nH]c(C(=O)N2CCC(Cc3ccccc3)CC2)c1C	none
O=C1c2c(O)c(Cl)cc3c2[C@@]2(Oc4ccc(O)c5c4[C@]3(O2)[C@@H]2O[C@@H]2C5=O)[C@@H]2O[C@H]12	UCHL1 block 84, OTUD3 inh 89, USP10 inh 40, USP7 block 82
Cc1cc(C)n(-c2nnc(NCc3ccc(Cl)cc3)nn2)n1	USP8 block 45
Cc1ccc(-c2ncc(C(=O)Nc3c(F)cccc3F)c(-c3ccncc3)n2)cc1	USP8 block 61
CCCCOc1ccccc1C(=O)Nc1ccc(OCC)c2ncccc12	USP8 block 44
N#Cc1ccccc1Cn1c(=O)n(CCCCC(=O)NCCc2ccccc2)c(=O)c2ccccc21	OTUD3 inh 36
Cc1ccc(Cn2cc(-c3noc(C(=O)Nc4cc(F)ccc4F)n3)nn2)cc1	USP8 block 90, USP10 inh 51
Cc1cccc(C)c1NC(=O)CN1C(=O)CC(c2ccccc2)=Nc2ccccc21	USP10 inh 39
CCOC(=O)c1cc2c(=O)n3ccccc3nc2n(Cc2ccco2)c1=NC(=O)COc1ccc2ccccc2c1	UCHL1 block 43
COc1ccc(C2C3=C(CC(c4ccco4)CC3=O)Nc3ccccc3N2C(C)=O)cc1 (stereo not drawn)	USP8 block 56
